Screening data (PubChem)
D1 antag = blocks dopamine activation of the human D1 receptor. 3.2% of 360,000 active. AID 504652. activity change, negative = inhibition, % at 10 µM. HEK293 TREx D1 cells, calcium flux, dopamine EC80; stronger effect = lower value; in the data active = activity change below about -30%; note: % is set by controls: 0 for no effect and ±100 for the full control effect
Target sequence (P21728 whole entry, looked up): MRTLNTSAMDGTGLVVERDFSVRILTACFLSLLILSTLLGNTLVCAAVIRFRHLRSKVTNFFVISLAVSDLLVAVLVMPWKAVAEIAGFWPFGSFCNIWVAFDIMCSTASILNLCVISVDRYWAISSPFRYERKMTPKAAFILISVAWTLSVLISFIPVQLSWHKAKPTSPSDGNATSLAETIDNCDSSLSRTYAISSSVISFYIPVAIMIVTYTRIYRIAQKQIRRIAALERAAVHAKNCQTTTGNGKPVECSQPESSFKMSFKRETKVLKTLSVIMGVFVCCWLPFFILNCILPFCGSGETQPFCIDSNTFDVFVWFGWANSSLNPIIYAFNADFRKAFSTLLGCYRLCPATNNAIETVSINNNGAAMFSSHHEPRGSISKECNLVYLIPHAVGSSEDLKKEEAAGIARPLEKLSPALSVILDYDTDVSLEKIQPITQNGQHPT
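Inducible Hek293 Trex D1 cells (tetracycline, overnight, 30 C). Calcium dye 30–90 min RT. Antagonist mode: EC80 dopamine added after 180 s compound read.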
DRD3 agonist = D3 dopamine receptor (human) agonism. P35462. D3R DiscoveRx beta-arrestin cells, luminescence, 90 min. max activation, %. 0.58% of 410,000 active. AID 652048; in the data active = max activation above about 30%; note: 0% is about no effect
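Agonist-mode cell screen: cells plated at 1500/well and incubated overnight at 37 °C, then exposed to library compounds for 90 min at 37 °C. Detection reagent was added for 30–60 min at room temperature, and luminescence was read.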
D1 ag = agonists of human D1 dopamine receptor; P21728; HEK293 T-REx D1 cells, calcium flux, agonist mode; activation, % at 2 µM; 1% of 360,000 active; in the data active = activation above about 30%; note: 0% is about no effect
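Tetracycline-induced HEK293 TREx D1 cells, force-coupled to calcium signalling, were dye-loaded with a no-wash calcium kit. Compound was pin-added after a 10 s baseline. Fluorescence was read kinetically at 1 cycle/s for 180 s, with calcium rises flagged as agonism.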
D3 antag = D3 dopamine receptor (human) antagonism | D3R cells, DiscoveRx beta-arrestin luminescence, antagonist mode; stronger effect = lower value | P35462 | AID 652054 | max response, negative = inhibition, % | 2.5% of 360,000 active; in the data active = max response below about -50%; inconclusive = no clear call, values can overlap the other calls; note: % is set by controls: 0 for no effect and ±100 for the full control effect
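Cells plated overnight at 1500 cells/well, then exposed to library compounds with dopamine controls for 90 minutes at 37 degrees C. DiscoveRx reagent added for 30–60 minutes at room temperature; luminescence read, quantitative HTS format.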
D1 PAM = enhances dopamine response at the human D1 receptor. HEK293 TREx D1 cells, calcium flux, dopamine EC20 potentiation. potentiation, % at 10 µM. 0.036% of 360,000 active; in the data active = potentiation above about 30%; note: 0% is about no effect
* hit, by the source's call; ? = inconclusive; . = no result shown; ! = not confirmed by another sample. In the library only some 6% were active in any assay of this set; here they are far more common.

SMILES	D1 antag	DRD3 agonist	D1 ag	D3 antag	D1 PAM
O=[S+]([O-])(c1ccc2c(c1)OCCO2)N1CCN([S+](=O)([O-])c2c(F)cc(F)cc2Br)CC1	-10.5	.	0.7	.	-0.4
CCOC(=O)c1ccc(NC(=S)Nc2cccc(N)n2)cc1	-34.2*	-11.7	1.5	1.3	-3.7
Cc1ccc(OCc2cc(=O)n3ccsc3n2)c(NC(=O)c2ccco2)c1	-2.1	8.5	0.0	.	0.5
COc1ccc(Cl)cc1C(=O)NNC(=S)NC(=O)c1ccc(F)c(F)c1	5.6	-12.7	171.0*	-13.4	-2.4
O=C(Nc1ccc2cn[nH]c2c1)c1c(Cl)cccc1Cl	2.3	-3.1	0.4	-7.9	-0.2
O=C(Nc1nnc(S(=O)(=O)N2CCCC2)s1)c1ccccc1Cl	6.6	0.6	1.1	9.4	-0.6
O=C(Cn1c(=O)c2cccn2c2cccnc21)NCCCN1CCN(c2ccc(F)cc2)CC1	-2.1	-24.7	1.7	-118.4*	-1.8
COc1cc2c(cc1OC(C)=O)C(=O)CCCC2	.	-7.9	.	0.0	.
COCC(=O)N(C)CC1CCCN(CCc2ccccc2OC)C1 (centres undefined)	-7.5	-11.9	2.3	-64.1*	-5.8
CC(C)(C)NC(=O)Cn1nnc(-c2ccc(OCc3c(F)cccc3Cl)cc2)n1	-31.8*	18.8	8.9	12.4	-5.5
Clc1ccc2nc(CN3CCCCCC3)cn2c1	-1.8	-5.0	7.7	-84.8*	-11.4
CN(CC(=O)NCc1cccs1)S(=O)(=O)c1cccc2cccnc12	7.5	-9.5	0.5	0.0	.
CCOC(=O)Nc1ccc2nc(Sc3ccc(Cl)cc3)sc2c1	-33.8*	1.3	7.2	30.7	-6.1
O=C(CCN1CCN(c2ccccc2)CC1)N/N=C/c1ccccc1O	-16.0	-33.1	2.7	-67.2*	-10.0
COc1ccc(C2CCCN2C(=S)Nc2ccccc2C)cc1OC (centres undefined)	-7.8	14.5	5.1	-5.0	-14.3
COc1ccc(-c2nc(CNS(=O)(=O)c3ccc(C)cc3)cs2)cc1	-2.9	-1.1	13.3	.	-0.3
COc1ccc(C)cc1NC(=O)CCN1CC(C)OC(C)C1 (centres undefined)	-30.3*	-9.4	0.7	13.3	-3.0
CC(=O)c1cc2ccc(O)cc2oc1=O	5.1	19.5	37.8*	40.9	0.5
CC(=O)c1ccc(NC(=O)CN2CCC(C(=O)c3ccc(F)cc3)CC2)cc1	0.9	-15.8	2.2	?	-3.2
CCOC(=O)c1sc(NS(=O)(=O)c2ccccc2)nc1C	-20.7	-14.6	3.5	-60.2*	-3.6
C=CCc1c(C)nc(C)nc1N/N=C/c1ccc([N+](=O)[O-])cc1	2.6	-1.0	0.7	?	-4.3
C=CCc1ccc(OCC(O)CN2CCc3ccccc3C2)c(OC)c1 (centres undefined)	15.0	-18.1	6.1	-100.5*	-1.7
COC(=O)c1nc(NC(=O)c2ccccc2Cl)n[nH]1	9.3	6.1	-2.5	-60.5*	8.8
CCOc1ccc(OCC)c(NC(=O)C2CCN(S(=O)(=O)c3ccc4c(c3)CC(C)N4C(C)=O)CC2)c1 (centres undefined)	-34.6*!	2.1	1.0	-11.2	6.3
O=C(CSC(=S)N1CCCC1)N1CCN(S(=O)(=O)c2cccc([N+](=O)[O-])c2)CC1	-32.9*	-23.7	4.8	-6.7	-4.5
SMILES	D1 antag	DRD3 agonist	D1 ag	D3 antag	D1 PAM
O=C(c1cc(C2CC2)nc2ccc(Br)cc12)N1N=C(C(F)F)CC1(O)C(F)F (centres undefined)	-11.5	-1.3	8.2	-61.8*	-8.8
Cc1ccc(NCc2nnc(SCC(=O)NCc3ccco3)n2CC2CCCO2)cc1Cl (centres undefined)	12.1	3.3	0.2	-14.8	-7.5
CCOC(=O)c1c(NC(=O)CSc2ncccn2)sc2c1CC(C)(C)NC2(C)C	5.9	3.3	4.0	4.2	7.9
O=Cc1c(NCc2ccccc2)c2ccccc2[nH]c1=O	6.3	-0.7	2.6	5.5	-0.7
c1ccc(CN2CCN(CCN3CCn4c3nc3ccccc34)CC2)cc1	15.5	0.6	-0.8	-71.8*	-3.0
CCCN1CCC(=O)N([C@H](COc2ccccc2)CC(C)C)CC1	-9.4	-39.1	3.3	-57.6*	0.5
Cc1cccc2sc(NS(=O)(=O)c3ccccc3)nc12	-6.2	-2.3	0.2	-64.5*	-0.5
Cc1cc(C2=NNC(=Nc3ccccc3)SC2)c(C)n1C	-31.8*	4.3	0.7	2.1	-3.6
Cc1ccc(C23CC4CC(CC(CN)(C4)C2)C3)cc1	22.2	0.3	42.1*	-7.0	-5.7
CCC(C(=O)NCc1ccc2c(c1)CCN2C(=O)c1ccc(F)cc1)c1ccccc1 (centres undefined)	-16.6	7.5	0.3	.	-5.2
Cc1ccc(S(=O)(=O)N2CCC(c3nnc(SCCN4CCCC4)n3C)CC2)cc1	3.4	-1.7	0.4	-15.8	0.8
CCC1CCCCN1S(=O)(=O)c1ccc(NC(=O)c2nc(S(C)(=O)=O)ncc2Cl)cc1 (centres undefined)	-34.0*	-29.3	0.8	-17.5	-10.7
COc1cc2c(cc1OC)C1O[C@](CCCCN3C(=O)c4ccccc4C3=O)(C2)OC2=C1C(=O)CC(C)(C)C2	-7.7	.	4.6	.	-2.4
COc1cccc(/C=C2\SC(N3CCC(C)CC3)=NC2=O)c1OC	-2.3	-12.9	3.8	-17.4	-0.7
C=CCOc1ccccc1CN1CCC(Cc2ccccc2)CC1	-9.2	-10.2	1.4	-52.4*	-9.2
CCn1nc(C(=O)NNC(=O)COc2ccc(OC)cc2)c2ccccc2c1=O	-1.0	2.5	0.2	33.8	-4.7
CCn1cc(CN2CCC(C(=O)Nc3cccc(-c4cccc(F)c4)c3)CC2)cn1	-38.2*	-21.2	17.7	-24.4	-10.4
CC(Sc1nnnn1-c1ccccc1)C(=O)Nc1ccc(N2CCN(C)CC2)cc1 (centres undefined)	-37.4*	-13.3	10.1	1.6	-13.5
COc1cccc(N/C(=N/C(=S)Nc2ccc(C)cc2C)Nc2nc(C)cc(C)n2)c1	-61.3*	-2.5	8.7	1.0	-4.2
Cc1nn(CC(=O)OCC(=O)c2ccc(OC(F)F)cc2)c(C)c1[N+](=O)[O-]	-31.5*	1.5	-1.7	-14.3	3.7
CC(=O)c1cccc(NS(=O)(=O)c2cc3c(cc2C)NC(=O)CO3)c1	-22.3	3.1	3.2	4.8	0.7
COCCNC(=O)CCC1CCN(C/C=C/c2ccccc2OC)CC1	-2.1	-20.0	2.5	-55.7*	4.4
Cc1onc(-c2ccccc2)c1C(=O)Nc1nc(-c2cc(F)ccc2F)cs1	-5.3	4.1	1.6	21.2	-7.3
CN(Cc1ccccc1)c1ccc(C(CC(N)=O)NC(=O)c2ccc(Br)cc2)cc1[N+](=O)[O-] (centres undefined)	-8.7	-51.8	2.2	-51.6*	7.5
COc1ccccc1/C=C/CN1CCCC(CCC(=O)NCc2ccc(F)c(F)c2)C1 (centres undefined)	-20.1	-18.1	7.4	-66.2*	-5.8
